PKA-R2B activ – activators of PKA-R2B holoenzyme, primary screen, biochemical, fluorescence polarization, Cy5-IP20, human. hit rate 0.079% among 340,000. cAMP-dependent protein kinase catalytic subunit beta (Homo sapiens) + cAMP-dependent …. activation, % at 11.4 µM. PKA-R2B holoenzyme dissociation; R2B truncated from residue 108, S112A mutant; 0% DMSO only, 100% 113 µM cGMP;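 active means activation above a cutoff set at the mean over all compounds plus 3 SD, cut at about 18% in these data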;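 further: higher means more holoenzyme dissociation and a rise in polarization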
Target sequence (P31323 whole entry, looked up, other chains not shown, the tested form may be a part): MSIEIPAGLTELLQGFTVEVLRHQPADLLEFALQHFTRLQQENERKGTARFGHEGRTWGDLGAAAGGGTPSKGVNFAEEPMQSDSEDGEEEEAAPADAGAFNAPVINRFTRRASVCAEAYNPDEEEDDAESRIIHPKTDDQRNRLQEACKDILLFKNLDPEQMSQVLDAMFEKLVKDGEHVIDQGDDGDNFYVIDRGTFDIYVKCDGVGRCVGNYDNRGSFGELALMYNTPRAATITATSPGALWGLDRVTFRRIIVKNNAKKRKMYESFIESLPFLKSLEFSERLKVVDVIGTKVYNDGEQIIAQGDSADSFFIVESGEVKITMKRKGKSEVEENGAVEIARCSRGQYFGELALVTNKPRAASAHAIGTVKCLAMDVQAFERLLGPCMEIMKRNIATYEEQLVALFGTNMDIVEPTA
PKA-R1A activ – activators of PKA-R1A holoenzyme, primary screen, biochemical, fluorescence polarization, Cy5-IP20, bovine R1A, mouse PKAc; PKA-R1A dissociation; scaled: DMSO 0%, 113 µM cGMP 100%; activation, % at 11.4 µM; hit rate 0.083% among 340,000;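 active means percent activation above the mean of all tested compounds plus 3 SD, cut at about 19% in these data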;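 further: higher means more PKAc released from R1A so a rise in polarization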
bovine MsrA act – bovine MsrA enzyme activators, primary screen, biochemical, absorbance, HTS. Methionine sulfoxide reductase A (Bos taurus). activation, % at 10.6 µM. hit rate 0.3% among 360,000. purified bovine MsrA, absorbance read-out. AID 602163, 2012; in the data active means activation above about 7.5%
MsrA inh – bovine MsrA enzyme inhibitors, primary screen, biochemical, absorbance, HTS; inhibition, % at 15.5 µM; purified bovine MsrA, absorbance read-out; hit rate 0.75% among 360,000; AID 651718, 2012
MsrA inh confirm – bovine MsrA inhibitors, retest, confirmation, biochemical, absorbance, HTS. shares compounds with MsrA inh. inhibition, % at 15.5 µM. purified bovine MsrA, absorbance read-out. hit rate 41% among 2,300;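 further: coupled to thioredoxin reductase with NADPH and selenocystamine and DMSO as substrate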
A number is an active result. Only some compounds are listed: those with a hit (about 1.1% of all), similar ones and a draw of the others. Unless noted, no stated cut-off is given here; in the data, active means inhibition above about 4.5%; inactive means the rest.

Screening CCc1nc2c(OCCC3CCCCC3)cccn2c1N(C=O)Cc1ccc(OC)cc1 returned bovine MsrA act inactive and MsrA inh inactive.
For COc1cc(/C=C/C(=O)OCC(=O)Nc2ccc(S(=O)(=O)N3CCCC3)cc2)ccc1O the results were PKA-R2B activ inactive, PKA-R1A activ inactive, bovine MsrA act inactive and MsrA inh inactive.
For COc1cc(-c2[nH]ncc2CN2CCCC2c2nonc2C)cc(OC)c1OC (centres undefined) the results were PKA-R2B activ inactive, PKA-R1A activ inactive, bovine MsrA act inactive and MsrA inh inactive.
`CC1(C)Cc2nc(N3CCCC3)c(C#N)cc2CO1` gave PKA-R2B activ inactive, PKA-R1A activ inactive, bovine MsrA act inactive, MsrA inh 8.7 and MsrA inh confirm 5.4.
For CCOc1ccc(-c2nnc(-c3cccs3)o2)cc1 the results were PKA-R2B activ inactive, PKA-R1A activ inactive, bovine MsrA act inactive and MsrA inh inactive.
For COc1ccc(C)cc1NC(=O)C(Sc1nnc(Nc2cc(C)ccc2OC)s1)c1ccccc1 (centres undefined) the results were PKA-R2B activ inactive, PKA-R1A activ inactive, bovine MsrA act inactive, MsrA inh 5.2 and MsrA inh confirm inactive.
`COc1cccc(/C=C/C(=O)Nc2ccc3[nH]c(=O)[nH]c3c2)c1` gave PKA-R2B activ inactive, PKA-R1A activ inactive, bovine MsrA act inactive and MsrA inh inactive.
`N#Cc1c(-n2cccc2C=O)sc2c1CCCC2` gave PKA-R2B activ inactive, PKA-R1A activ inactive, bovine MsrA act inactive, MsrA inh 11.2 and MsrA inh confirm 10.0.
COc1ccc2nc(Nc3nc4cc5c(cc4s3)OCO5)sc2c1 was read as PKA-R2B activ inactive, PKA-R1A activ inactive, bovine MsrA act inactive, MsrA inh 4.8 and MsrA inh confirm inactive.
For CC1(C)CC(=O)C2=C(C1)c1c(ccc3ccccc13)NC2c1cc([N+](=O)[O-])cc([N+](=O)[O-])c1O (centres undefined) the results were PKA-R2B activ inactive, PKA-R1A activ inactive, bovine MsrA act inactive and MsrA inh inactive.
For CN1C(=O)[C@@]2(O[C@H]3C=CC=CN3C3=C2C(=O)CCC3)c2cccc(Br)c21 the results were MsrA inh inactive.
Nc1nc(COC(=O)C2CCN(C(=O)c3ccc(Cl)cc3)CC2)nc(Nc2ccccc2)n1 was read as PKA-R2B activ inactive, PKA-R1A activ inactive, bovine MsrA act inactive and MsrA inh inactive.
`Cc1cc(/C=C(/C#N)C(=O)O)c(C)n1CCC(C)C` gave PKA-R2B activ inactive, PKA-R1A activ inactive, bovine MsrA act inactive, MsrA inh 4.8 and MsrA inh confirm inactive.
Screening Cc1cccc(NC(=O)C2=C(O)c3ccccc3N(C)S2(=O)=O)c1 returned PKA-R2B activ inactive, PKA-R1A activ inactive, bovine MsrA act inactive and MsrA inh inactive.
Screening COc1ccc(S(=O)(=O)Oc2cccc(/C=N/N=C3/NC(=O)C(CC(=O)O)S3)c2)cc1 (centres undefined) returned PKA-R2B activ inactive, PKA-R1A activ inactive, bovine MsrA act inactive, MsrA inh 5.2 and MsrA inh confirm inactive.
Screening COc1ccc(-c2cc3ccc(OCc4nn[nH]n4)cc3oc2=O)cc1OC returned PKA-R2B activ inactive, PKA-R1A activ inactive, bovine MsrA act inactive, MsrA inh 6.5 and MsrA inh confirm inactive.
O=C(CSc1nn(-c2ccccc2)c(=S)s1)Nn1cnnc1 was read as PKA-R2B activ inactive, PKA-R1A activ inactive, bovine MsrA act inactive and MsrA inh inactive.
O=C(O)c1ccc(/C=N/NC(=O)c2ccc(NS(=O)(=O)c3cccs3)cc2)cc1 was read as PKA-R2B activ inactive, PKA-R1A activ inactive, bovine MsrA act inactive, MsrA inh 5.5 and MsrA inh confirm 5.5.
For CCc1cccc(N=c2c([N+](=O)[O-])nn(-c3ccc(Cl)cc3)n2O)c1 the results were PKA-R2B activ inactive, PKA-R1A activ inactive, bovine MsrA act inactive, MsrA inh 5.4 and MsrA inh confirm 5.3.
COC(=O)C1=C(C)N(Cc2ccccc2C(F)(F)F)C(=NCc2ccc3c(c2)OCO3)NC1CCc1ccccc1 (centres undefined) was read as MsrA inh inactive.
COc1ccc(NC(=O)/C=C/c2ccc(OC)c(OC)c2)cn1 was read as PKA-R2B activ inactive, PKA-R1A activ inactive, bovine MsrA act inactive, MsrA inh 6.8 and MsrA inh confirm inactive.

Assay outcomes: PubChem BioAssay, The Scripps Research Institute Molecular Screening Center
